This is part of a sample that, as a whole, favours compounds with a hit. Of some 83,000 tested, about 20% had one in any assay.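 Growth was measured after 48 h exposure to one concentration of compound in 96-well plates. Values under 10 count as active.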 Values without a mark were called inactive. The source made the active and inactive calls.
tested on: HL-60(TB) leukemia; assay: NCI-60 one-dose screen, 48 h (100 = growth as untreated, 0 = no growth, -100 = all killed); details: 10 µM unless noted

Row | SMILES | growth
1 | COc1cc(/C=C/C(=O)c2cnn(-c3cc(=O)[nH]c4ccc(C)cc34)c2C)cc(OC)c1OC | -28.4% (active)
2 | O=C(N/N=C/c1ccoc1)c1[nH]c2ccc(Br)cc2c1-c1ccccc1 | -27.3% (active)
3 | N/C(=N\c1nc2ccccc2s1)NC(=O)Nc1ccccc1F | -5.29% (active)
4 | COc1ccc(-c2cc(-c3cc(OC)c(OC)c(OC)c3)[nH]c(=O)c2C#N)cc1 | 102%
5 | Cc1cccc(Nc2nc3ccccc3nc2/C=C/c2ccc(F)cc2)c1 | 97.3%
6 | CCCCSc1nc(Nc2ccc(/C(C)=N/NC(N)=S)cc2)c(C#N)c(-c2ccc(OC)cc2)n1 | 92.2%
7 | COc1cccc(COc2ccc(/C=C3\Oc4cc(O)ccc4C3=O)cc2)c1 | 79.5%
8 | O=C(NN1C(=O)/C(=C/C=C/c2ccc([N+](=O)[O-])o2)SC1=S)c1ccc([N+](=O)[O-])cc1 | -7.3% (active)
9 | COC[C@@H](CC(C)C)N=C1N/C(=C\c2ccc3ncsc3c2)C(=O)N1C | -1.54% (active)
10 | CN1CCN(C(=O)Oc2cc3c(c4ccccc24)[C@H](CCl)CN3C(=O)c2cc3cc(OCCCN4CCC4)ccc3[nH]2)[C@H]2CSSC[C@H]21 | -22.8% (active)
11 | Cc1cc(C)cc(NC(=O)Cn2cc(COn3nnc4ccccc43)nn2)c1 | 92.6%
12 | O=C1NC(=S)S/C1=C\c1cn(-c2ccccc2)nc1-c1ccc([N+](=O)[O-])cc1 | 9.92% (active)
13 | CCOc1ccc(C(=O)NC(=S)Nc2ccc(S(N)(=O)=O)cc2)cc1 | 103% [100 µM]
